The text below walks through data of PubChem BioAssay (NCI).

Compounds without any hit were thinned out: in the full panel of roughly 83,000, 20% have a hit.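 Results are percent growth after 48 hours of single-concentration exposure. 100 means growth as in untreated cells, lower positive values show inhibition; negative values down to -100 show cell death.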 A number with no mark means an inactive call. Active and inactive are the calls of the source. Rule for the calls: active = growth percent below 10; inactive = the rest.

For the experiment, the system named is SNB-19 CNS. Briefly: NCI-60 one-dose screen, 48 h (100 = growth as untreated, 0 = no growth, -100 = all killed). The following applies: 10 µM unless noted.
With `Cc1cc2nc3c4cc(Cl)ccc4n(CC(=O)NCCN(C)C)c3nc2cc1C`, the growth was 81.5%.

For the molecule `COc1cc(/C=C/C(=O)c2ccc(C)cc2)ccc1Oc1nc(NCCO)nc(N2CCOCC2)n1`, the growth was 44%.

For `O=C(N/N=C/c1ccc(Cl)s1)c1[nH]c2ccc(Br)cc2c1-c1ccccc1`, the growth was 33.2%.

In the case of `NS(=O)(=O)c1cccc(Nc2nc(SCC(=O)c3ccc([N+](=O)[O-])cc3)nc3ccccc23)c1`, the growth is 73.7%.

Regarding `Nc1c(C(=O)c2ccc(Br)cc2)oc2nc(-c3cnccn3)cc(-c3cccs3)c12`, the growth was 97.1%.

Take `O=C(N/N=C/c1ccc([N+](=O)[O-])o1)c1[nH]c2ccc(Br)cc2c1-c1ccccc1`: the growth was 22%.

Take `O=C(N/N=C/c1ccc([N+](=O)[O-])s1)c1[nH]c2ccc(Br)cc2c1-c1ccccc1`: the growth was 27.1%.

For the molecule `C#Cc1nc(C2=C(C)C(O)/C(=N/O)C2)cs1` (stereo not drawn), the growth was 109%.

For `COc1cc(/C=C/C(=O)c2cc(OC)c(OC)c(OC)c2)ccc1OCc1ccccc1`, the growth was 34%.

`CCCC(=O)NC(c1ccc(N(CC)CC)cc1)c1cc(C)c2cccnc2c1O` (stereo not drawn): the growth is 25.1%.

On to `CN1CCc2c(sc3ncnc(N/N=C/c4ccc(Cl)c(Cl)c4)c23)C1`, for which the growth was 42%.

Take `O=C(N/N=C/c1ccc[nH]1)c1[nH]c2ccc(Br)cc2c1-c1ccccc1`: the growth was 30.6%.

For `COC(=O)C1CCCN(S(=O)(=O)/N=C2\NC(=O)NC2=C(Cl)Cl)C1` (stereo not drawn), the growth was 94.6%.

On to `C=CCn1c(SCC(=O)c2ccccc2)nnc1-c1c[nH]c2ccccc12`, for which the growth was 98.3%.

Take `COc1ccc(-n2c(SCC(=O)Nc3ccc(-c4nc5ccccc5[nH]4)cc3)nc3ccccc3c2=O)cc1`: the growth is 20.9%.

Regarding `O=C(Oc1ccc2ccc(=O)oc2c1)c1ccc(Cl)cc1`, the growth is 93.2%.

In the case of `COc1ccc(C(=O)/C=C/c2ccc(OCc3ccc(Cl)cc3)c(OC)c2)cc1OC`, the growth was 72.3%.

As to `O=C(N/N=C/c1cccs1)c1[nH]c2ccc(Br)cc2c1-c1ccccc1`, the growth is 32.3%.

For `Cc1cc2nc3c4cc(Cl)ccc4n(CC(=S)NCCN(C)C)c3nc2cc1C`, the growth was 4.89% (active).

For the molecule `COc1ccc([C@@H]2c3[nH]c4ccccc4c3CC3C(=O)N(C4CCN(Cc5c(F)cccc5F)CC4)CC(=O)N32)c(OC)c1` (stereo partly drawn), the growth was 64.2% [5.26 µM].

As to `Cc1cc(C(NC(=O)CCCCCNc2cccc3c2C(=O)N(C2CCC(=O)NC2=O)C3=O)c2cccnc2)c(O)c2ncccc12` (stereo not drawn), the growth is 21.7%.

On to `CC(=NNc1ncnc2ccccc12)c1ccc(S(C)(=O)=O)cc1`, for which the growth was 97.6%.

Turning to `Nc1nc(N)c2c(n1)NC(c1ccc(C(F)(F)F)cc1)CC(c1ccc(Nc3nc(NCCO)nc(Nc4ccc(Cl)cc4)n3)cc1)=N2` (stereo not drawn), the growth was -79.1% (active).

In the case of `COc1ccc(/C=C2\SC(=Nc3cc(C)[nH]n3)NC2=O)cc1`, the growth is 90.8%.

Regarding `Cn1ccnc1C(=O)/C=C/c1ccc(NC(=O)Nc2ccc(Cl)cc2)cc1`, the growth is 78.9%.

As to `COC(=O)C1CN(S(=O)(=O)/N=C2\NC(=O)NC2=C(Cl)Cl)C1`, the growth is 100%.

`Nc1nc(N)c2c(n1)NC(c1ccc(F)cc1)CC(c1ccc(Nc3nc(NCCO)nc(Nc4ccc(Cl)cc4)n3)cc1)=N2` (stereo not drawn): the growth was 8.01% (active).

As to `COc1cc(/C=C/C(=O)c2cc(OC)c(OC)c(OC)c2)ccc1OCc1ccc(F)cc1`, the growth was 49.8%.

`CC(O)C(NC(=O)C1CCCN1C(=O)CNC(=O)C1CC(=O)NCC(=O)NC(Cc2c[nH]c3ccccc23)C(=O)NC(Cc2ccc(O)cc2)C(=O)NCC(=O)NC(CO)C(=O)NC(CCC(N)=O)C(=O)NC(Cc2c[nH]c3ccccc23)C(=O)N1)C(=O)NCC(=O)NC(CCC(N)=O)C(=O)NC(CCCNC(=N)N)C(=O)NC(CC(=O)O)C(=O)O` (stereo not drawn): the growth is 96.6%.

With `COc1cc(/C=C/C(=O)c2cc(OC)c(OC)c(OC)c2)ccc1Oc1nc(NCCO)nc(N2CCOCC2)n1`, the growth was 12.4%.

`COc1cc(N=Cc2sc(Nc3nccs3)nc2O)cc(OC)c1OC`: the growth is 78.2%.

Take `C#Cc1nc(C2=C(C)C(OC(=O)CCC(=O)O)CC2)cs1` (stereo not drawn): the growth was 104%.

With `O=C(N/N=C/c1ccc(Br)s1)c1[nH]c2ccc(Br)cc2c1-c1ccccc1`, the growth is 31.3%.

Take `COc1cc(/C=C/C(=O)c2ccc(Cl)cc2)ccc1Oc1nc(NCCO)nc(N2CCOCC2)n1`: the growth was 99.3%.

As for `O=C(N/N=C/c1ccco1)c1[nH]c2ccc(Br)cc2c1-c1ccccc1`, the growth is 41.4%.

With `COC(=O)C(C)NS(=O)(=O)/N=C1\NC(=O)NC1=C(Cl)Cl` (stereo not drawn), the growth was 100%.

`COc1cc(/C=C/C(=O)c2ccc(F)cc2)ccc1Oc1nc(NCCO)nc(N2CCOCC2)n1`: the growth is 69.4%.

For `O=C(CN1CCOCC1)NNc1ncnc2ccccc12`, the growth was 102%.
